The list is not random: actives were taken first. Their share in the collection is about 0.79%.
AmpC inh detg: AmpC beta-lactamase inhibition with detergent present; P00811; Potency, µM (top dose mostly 114 µM), inactives show top-dose activity change, negative = inhibition, actives largely listed as inhibitors; AmpC hydrolysis of nitrocefin, absorbance 480 nm, 0.01% Triton; 370,000 tested, 0.041% active;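 also: 0% = no-compound wells and -100% = no-enzyme wells; nearly all actives have a fitted effect of over 25% in size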
Target sequence (P00811 whole entry, looked up): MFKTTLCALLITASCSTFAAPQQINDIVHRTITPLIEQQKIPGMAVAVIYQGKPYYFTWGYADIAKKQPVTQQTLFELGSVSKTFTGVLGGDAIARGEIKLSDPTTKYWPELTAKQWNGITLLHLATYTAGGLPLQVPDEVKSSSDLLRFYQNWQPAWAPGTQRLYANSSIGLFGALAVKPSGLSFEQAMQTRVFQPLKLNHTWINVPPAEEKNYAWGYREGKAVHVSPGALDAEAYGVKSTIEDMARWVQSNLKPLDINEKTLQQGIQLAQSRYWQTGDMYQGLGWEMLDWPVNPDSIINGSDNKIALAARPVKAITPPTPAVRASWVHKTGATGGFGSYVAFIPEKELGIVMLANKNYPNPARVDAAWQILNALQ
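AmpC (5.3 nM in the dispensed reagent) in 20 mM phosphate pH 7.0 with 0.01% (detergent screen) or 0.0001% Triton X-100 was preincubated with compounds for 15 min at room temperature. Nitrocefin was then added from an 800 uM solution, and hydrolysis was followed at 480 nm.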
RE007 growth inh: less growth of the S. pombe RE007 Vpr strain. S. pombe RE007 Vpr strain, BacTiter-Glo ATP luminescence, 24 h. 360,000 tested, 0.21% active. Potency, µM (doses to about 92.2 µM), for inactives: top-dose activity change, negative = less growth, actives largely listed as inhibitors; active = well fitted falling curve with a large enough effect; inconclusive = small, poorly fitted or top-dose-only effect; inactive = no such curve, though single readings can be large or run the other way; also: nearly all actives have a fitted effect of over 50% in size
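Fission yeast RE007 carrying one integrated HIV-1 vpr copy, seeded at OD 0.01 in PMG+AL medium with 23 nL pinned compound. Grown 24 h at 30 degrees; viability read by BacTiter-Glo luminescence after 5 min.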
AMA1-RON2 inh: inhibitors of Plasmodium falciparum AMA1-RON2 interaction | AlphaScreen AMA1-biotinylated RON2 peptide binding | Potency, µM (highest dose often 58.2 µM), inactives show top-dose activity change, negative = inhibition, usual class: inhibitors | 360,000 tested, 0.2% active;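 also: 0% = vehicle wells and -100% = peptide control; nearly all actives have a fitted effect of over 45% in size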
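AMA1 (3D7) with his tag at 25 nM final met compounds first, then biotinylated RON2 peptide at 25 nM; detection used donor plus acceptor beads, 10 µg/mL apiece, read by AlphaScreen after 30 min at room temperature.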
AmpC no deterg: blocks E. coli AmpC beta-lactamase in detergent-free assay; AmpC nitrocefin hydrolysis, absorbance 480 nm, 0.0001% Triton; Potency, µM (titrated, usually from 57.1 µM), inactives show at the highest dose activity change, negative = inhibition, actives largely listed as inhibitors; 330,000 tested, 0.52% active; AID 485341;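 also: plate controls were no compound for no effect and no enzyme for full effect; nearly all actives have a fitted effect of over 20% in size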
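20 mM phosphate pH 7.0 + 0.01% (detergent screen) or 0.0001% Triton X-100; 5.3 nM AmpC reagent; cpd preinc 15 min RT; nitrocefin (800 uM stock) to start; A480 q20 s × 4 min; Activity was normalised to no-enzyme and no-compound control wells.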
* marks the source's active call; other numbers are inactive results; ? = inconclusive; . = no result shown; [ ] = remark or other dose. Unless noted, calls follow the shape of the dose curve; as a rule, active = well fitted curve in the direction sought with a large enough effect; inconclusive = small, poorly fitted or top-dose-only effect, or another doubt; inactive = no such curve, though single readings can be large; an effect the other way counts as inactive or inconclusive. Unless noted, % is scaled to controls: 0 for no effect and ±100 for the full control effect; potency is read from the fitted curve at half-maximal effect.

SMILES	AmpC inh detg	RE007 growth inh	AMA1-RON2 inh	AmpC no deterg
COc1ccccc1N1CCN(C(=O)CCS(=O)(=O)c2cc(Br)cc3c2N(C(=O)C2CC2)CC3)CC1	16%	.	.	.
COc1ccc(CNC(=O)c2ccc3c(c2)N(Cc2ccccc2C)C(=O)c2ccccc2S3=O)cc1 (configuration not stated)	6%	.	.	.
c1ccc(C2Nc3ccccc3-c3nc4ccccc4n32)cc1 (configuration not stated)	1%	-13%	7%	-59%
CN(CCc1ccccn1)C(=O)Nc1ccc(Cl)cc1	6%	-11%	8%	.
CC(OC(=O)C1=Cc2ccccc2OC1)C(=O)NC1CCCC1 (configuration not stated)	2%	1%	-15%	0.16µM*
CC(C)OC(=O)c1cc(C(=O)c2cc(F)ccc2O)coc1=N	1%	5%	5%	-25%
COC(=O)CCNC(=O)NC(CCC(C)C)c1c(-n2cccc2)sc2c1CCN(C)C2 (configuration not stated)	19%	.	.	.
COc1ccccc1NC(=O)NNC(=O)c1cc2ccccc2cc1O	6%	-2%	94%	-33%
O=C(CC1S/C(=N/N=C/c2c[nH]c3ccc(OCc4ccccc4)cc23)NC1=O)Nc1ccccc1 (configuration not stated)	?	10%	-8%[2.32 µM]	5µM*
O=c1c(-c2c(O)cc(O)c3c(=O)cc(-c4ccc(O)cc4)oc23)c(-c2ccc(O)cc2)oc2cc(O)cc(O)c12	2%	14%	-30%	20µM*
O=C1/C(=C/c2ccc(O)c(O)c2)SC(=S)N1Nc1ccccc1	2%	3%	?	25µM*
O=C(NCc1ccc(F)cc1)c1ccc2c(c1)nnn2C1CCCC1	3%	.	.	.
COc1ccc(N2C(=O)CC(Sc3nnnn3-c3ccc(F)cc3)C2=O)cc1 (configuration not stated)	5%	16µM*	2%	-19%
Clc1ncnc2c1oc1ccccc12	1%	-21%	3%	0.28µM*
Cc1ccccc1CS(=O)(=O)c1nnc([C@H](Cc2ccccc2)NC(=O)OC(C)(C)C)o1	28µM*	-15%	17%	13µM*
O=S(=O)(NCCn1ccc2ccccc21)c1ccccc1	-14%	2%	-2%	25µM*
CCCCN(CC)Cc1ccc(CNS(=O)(=O)c2cc3c(cc2Cl)NC(=O)CO3)o1	-9%	.	.	.
CNC(=O)/C(C#N)=C/c1cccc(Oc2ccccc2)c1	-1%	18µM*	7%	11%
COc1ccc2ccccc2c1/C=N/N1C(=O)CSC1=S	-7%	-7%	29%	16µM*
CCCOc1ccc(N2C(=O)CC(N3CCN(c4ccccc4F)CC3)C2=O)cc1 (configuration not stated)	?	-16%	-3%	43%
COc1cc(OC)c(NC(=O)CSCc2nc(-c3ccc(OC)c(OC)c3)no2)cc1Cl	15%	.	.	.
O=C(Cn1cc(/C=N/NC(=O)c2ccccc2Br)c2ccccc21)Nc1ccc(F)cc1	-9%	12%	1%	14µM*
O=C(NCCc1ccccc1)c1ccc(Nc2nc3ccccc3n3nnnc23)cc1	16%	.	.	.
CCOC(=O)c1ccc(N2C(=O)CC(Sc3nc(C)cc(C)n3)C2=O)cc1 (configuration not stated)	?	7%	0%	-9%
CCOCCCNC(=O)C(=O)Nc1c2c(nn1-c1ccc(OC)cc1)CSC2	-2%	.	.	.
SMILES	AmpC inh detg	RE007 growth inh	AMA1-RON2 inh	AmpC no deterg
N#C/C(C(=O)Nc1ccc(Cl)cc1)=C(/S)Nc1ccccc1	40µM*	?	17%	?
Cc1cc(SCC(=O)NC2(C#N)CCCCC2)nc2c(C)cccc12	-15%	11%	5%	32µM*
CCCCS(=O)(=O)/C=C\C1C2C=CC(C2)C1S(=O)(=O)CCCC (configuration not stated)	-14%	6%	0%	16%
COc1ccc(NC(=O)c2sc3nc4c(cc3c2N)CN(Cc2ccccc2)CC4)c(OC)c1	-4%	.	.	.
CCOc1ccc(OCC)c(NC(=O)C2CCN(c3nnc(-n4cccc4)s3)CC2)c1	11%	.	.	.
CCOc1ccc(CNS(=O)(=O)c2ccc3[nH]c4c(c3c2)CCCC4)cc1OC	-2%	.	.	.
CN1C(=O)CC(Sc2ccccc2C(=O)O)C1=O (configuration not stated)	2%	-26%	13%	-16%
COc1cc(-c2nc(S(=O)(=O)c3ccc(Br)cc3)c(N3CCOCC3)o2)cc(OC)c1OC	9%	.	.	.
Cc1ccc(CSc2c(C)cnc3c2c(=O)n(C)c(=O)n3C)cc1	4%	.	.	.
O=C(Nc1ccc(F)cc1)c1cccnc1Oc1ccccc1	-9%	3%	10%	-3%
O=C(O)c1ccccc1-c1ccc(/C=c2\sc3nc4cc(Br)cnc4n3c2=O)o1	0%	-29%	11µM*	-38%
C=Cc1ccc(Cn2c(C(=O)O)c(CNC3CCCCC3)c3ccc(C)cc32)cc1	-6%	.	.	.
COC(=O)c1sc(NC(=O)c2cc(-c3ccccc3)nc3ccccc23)c(C#N)c1C	56µM*	5%	1%	-45%
COC(=O)CS(=O)(=O)c1ccc2c(c1)CC(=O)N2	2%	9%	8%	0.14µM*
CCc1ccc(NC(=O)Cn2c(=O)n(-c3ccc(OC)cc3)c(=O)c3ccc(C(=O)NCc4ccc(C)cc4)cc32)cc1	3%	.	.	.
O=C(Cc1cccc2ccccc12)N/N=C/c1ccc(F)cc1	-12%	12%	6%	-38%
COc1ccc(NC(=O)c2cc([N+](=O)[O-])ccc2O)cc1	1%	6.3µM*	1%	-28%
Brc1cc2c(cc1CN1CCN(c3ccccc3)CC1)OCCO2	5%	5%	7.9µM*	-4%
CCN(CC)S(=O)(=O)c1cccc(C(=O)N/N=C/c2ccc(O)c(O)c2O)c1	-9%	3%	-6%[11.6 µM]	20µM*
Cn1c(SCC(=O)Nc2ccc(F)cc2)nnc1-c1cccnc1	?	-1%	-1%	32µM*

High-throughput results (PubChem BioAssay)
